JMJD2A Tudor: JMJD2A Tudor domain (human) inhibition; AlphaScreen JMJD2A-Tudor / H3K4me3 peptide binding; hit rate 4.4% among 390,000; Potency, µM (series often up to 114 µM), without a hit: at the top dose activity change, negative = inhibition, hits mostly inhibitors; O75164; note: % is set by controls: 0 for no effect and ±100 for the full control effect; nearly all actives have a fitted effect of over 50% in size
PLK1 PBD inh: blocks phosphopeptide binding to human PLK1 polo-box domain | P53350 | hit rate 2.8% among 360,000 | Potency, µM, for inactives: max response, negative = inhibition, most hits filed as inhibitors | Plk1 PBD binding of FITC phosphopeptide, fluorescence polarization | AID 720504; note: series mostly up to about 57 µM; % is set by controls: 0 for no effect and ±100 for the full control effect; nearly all actives have a fitted effect of over 65% in size
Target sequence (P53350 whole entry, looked up, the tested form may be a part): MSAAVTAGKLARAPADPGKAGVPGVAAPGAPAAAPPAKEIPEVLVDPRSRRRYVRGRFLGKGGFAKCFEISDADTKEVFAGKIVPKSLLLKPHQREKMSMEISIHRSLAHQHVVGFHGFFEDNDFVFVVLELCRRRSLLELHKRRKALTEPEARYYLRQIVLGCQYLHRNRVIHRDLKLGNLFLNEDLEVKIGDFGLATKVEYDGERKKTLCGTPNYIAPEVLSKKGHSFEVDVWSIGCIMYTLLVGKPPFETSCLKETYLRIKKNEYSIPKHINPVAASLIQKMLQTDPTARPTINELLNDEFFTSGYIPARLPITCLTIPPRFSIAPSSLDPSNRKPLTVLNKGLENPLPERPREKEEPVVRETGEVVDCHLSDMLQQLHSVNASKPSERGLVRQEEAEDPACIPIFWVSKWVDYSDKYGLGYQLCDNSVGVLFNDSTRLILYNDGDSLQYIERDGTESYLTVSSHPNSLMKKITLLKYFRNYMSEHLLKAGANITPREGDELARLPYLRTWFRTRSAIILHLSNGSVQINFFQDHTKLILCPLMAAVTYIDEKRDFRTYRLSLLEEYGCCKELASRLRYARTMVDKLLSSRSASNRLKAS
Sfp inh: blocks B. subtilis Sfp PPTase activity. Q9F4F7. Biochemical Sfp PPTase activity, qHTS. Potency, µM, without a hit: largest response in the series, negative = inhibition, most hits filed as inhibitors. hit rate 3.5% among 310,000;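 note: the enzyme is Sfp with the accession as filed and its product quenches rhodamine fluorescence; 0% = enzyme reaction without inhibitor and -100% = no enzyme wells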
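After 15 min at room temperature with compound, 15 nM Sfp received 5 uM rhodamine-CoA plus 12.5 uM BHQ-2-ybbR (50 mM Hepes pH 7.6, 10 mM MgCl2). Rate came from the fluorescence difference over 30 min, ex 525/em 598 nm.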
BAZ2B inh: BAZ2B (human) inhibition; Q9UIF8; AlphaScreen BAZ2B-H3K14Ac peptide displacement; Potency, µM (top dose mostly 114 µM), for the others: at the highest dose activity change, negative = inhibition, usual class: inhibitors; hit rate 4.4% among 360,000; AID 504333; note: % is set by controls: 0 for no effect and ±100 for the full control effect; nearly all actives have a fitted effect of over 60% in size
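Compounds, titrated to a top concentration of 110 uM, were incubated 30 min at room temperature with preformed BAZ2B/acetyl-K14 H3 peptide complex (50 nM each). Proximity signal was measured by AlphaScreen after 20 min with beads.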
G9a inh: inhibitors of human histone lysine methyltransferase G9a. Q96KQ7. AID 504332. G9a H3K9 monomethylation, AlphaScreen, 2 h. Potency, µM (titrated, usually from 102 µM), for inactives: at the highest dose activity, negative = inhibition, usual class: inhibitors. hit rate 8.8% among 350,000; note: % is set by controls: 0 for no effect and ±100 for the full control effect; nearly all actives have a fitted effect of over 75% in size
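Step 1: enzyme (final 20 nM) with compound, 15 min RT. Step 2: substrate peptide 500 nM and SAM 20 uM, 2 h RT. Step 3: anti-H3K9me1 antibody and AlphaScreen beads, 10 min, then plate read.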
HP1b chromo inh: blocks HP1-beta chromodomain binding to methylated histone tails | P83916 | AlphaScreen HP1-beta / biotin-H3K9me3 peptide binding | Potency, µM (highest dose often 114 µM), without a hit: at the highest dose activity change, negative = inhibition, hits mostly inhibitors | hit rate 0.56% among 390,000 | AID 540317; note: nearly all actives have a fitted effect of over 70% in size
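HP1-beta protein (50 nM final) preincubated 30 min at room temperature with biotinylated H3(1-18)K9me3 peptide (50 nM) in PBS pH 7.4, 0.01% Tween-20, then compound added for 30 min. AlphaScreen streptavidin donor/nickel chelate acceptor beads (10 ug/mL final), 30 min dark, luminescence read.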
TbPYK confirm: confirmation of Trypanosoma brucei pyruvate kinase inhibitors. shares compounds with PLK1 PBD inh. AID 720569. Potency, µM (top dose mostly 76.9 µM), inactives show at the highest dose activity change, negative = inhibition, hits mostly inhibitors. recombinant TbPYK, Kinase-Glo ATP luminescence. hit rate 67% among 890; note: % is set by controls: 0 for no effect and ±100 for the full control effect; nearly all actives have a fitted effect of over 70% in size
TbPYK orthogonal: inhibits T. brucei pyruvate kinase in orthogonal ADP-Glo assay | shares compounds with PLK1 PBD inh | recombinant TbPYK, ADP-Glo luminescence, 60 min | Potency, µM (series often up to 76.9 µM), inactives show at the highest dose activity change, negative = inhibition, usual class: inhibitors | hit rate 62% among 890; note: % is set by controls: 0 for no effect and ±100 for the full control effect; nearly all actives have a fitted effect of over 75% in size
* marks the source's active call; other numbers are inactive results; u = inconclusive; x = not tested or not shown; ! = repeats disagree; [ ] = dose if it differs, or a comment. Shown are actives, neighbours in structure and some others; about 12% of the full set was active somewhere. Calls come from the whole dose curve; as a rule, active = well fitted curve in the direction sought with a large enough effect; inconclusive = small, poorly fitted or top-dose-only effect, or another doubt; inactive = no such curve, though single readings can be large; an effect the other way counts as inactive or inconclusive. Potency is the fitted concentration of half-maximal effect.

SMILES	JMJD2A Tudor	PLK1 PBD inh	Sfp inh	BAZ2B inh	G9a inh	HP1b chromo inh	TbPYK confirm	TbPYK orthogonal
COc1ccc(C(=O)NC(=S)Nc2cccc3cc(O)ccc23)cc1OC	-31%	u	u	u	x	-22%	x	x
Cc1cc2c(Nc3ccccc3)ncnc2s1	-5%	-12%	0%	-13%	u	24%	x	x
Cc1ccc(NC(=O)C2Cc3ccccc3C(=O)O2)cc1 (stereo unspecified)	-6%	1%	11%	1%	-3%	14%	x	x
O=S(=O)(Nc1ccc(NS(=O)(=O)c2ccccc2)c2ccccc12)c1ccccc1	x	5%	x	x	x	x	x	x
O=C(N/N=C/c1ccc(-c2cccc([N+](=O)[O-])c2)o1)c1cccs1	-8%[11.4 µM]	-3%	7%	-16%	4%	19%	x	x
O=[N+]([O-])c1cccc(S(=O)(=O)NCCNS(=O)(=O)c2cccc([N+](=O)[O-])c2)c1	x	x	10%	x	-1%[12.7 µM]	x	x	x
COc1ccc(C2=CC(=O)C[C@H](c3ccc(OC)c(OC)c3)C2)cn1	-17%	0%	x	1%	9%[0.501 µM]	11%	9%	-1%
COc1ccccc1Cc1c(-c2ccc(C)cc2)nc2cc(C)c(Br)c(C)n12	x	-5%	x	x	x	x	x	x
COc1cc(F)ccc1-c1csc(C(NC(C)=O)c2ccc(F)c(F)c2)n1 (stereo unspecified)	x	-9%	x	x	x	x	x	x
COCCn1c(C)cc(C(=O)COC(=O)c2ccc3ncsc3c2)c1C	u	2.4µM*	6%	56µM*	6%[12.7 µM]	-32%	-1%	0%
Cc1ccc(S(=O)c2ccc([N+](=O)[O-])c3nonc23)cc1 (stereo unspecified)	x	1.5µM*	x	x	x	x	-96%	11µM*
Cc1snc(SCC(=O)c2ccc([N+](=O)[O-])cc2)c1C#N	-11%[11.4 µM]	9.5µM*	20µM*	14µM*	1.8µM*	u	18µM*	20µM*
O=C(CN1CCN(c2ccc(O)cc2)CC1)Nc1ccc2c(c1)OCCO2	79µM*	10%	10µM*	-33%	7.9µM*	u	22µM*	32µM*
CC1OC(OCC2OC(Oc3cc(O)c4c(c3)OC(c3ccc(O)cc3)CC4=O)C(O)C(O)C2O)C(O)C(O)C1O (stereo unspecified)	x	x	-1%	x	x	x	x	x
O=C(NCCC1=CCCCC1)c1ccc2c(c1)N(Cc1ccc(Cl)cc1)C(=O)c1ccccc1S2(=O)=O	-12%	x	x	-17%	-1%[59 µM]	12%	x	x
Cc1cccc(C)c1NC(=O)C1c2ccccc2OCC(=O)N1Cc1ccc2c(c1)OCO2 (stereo unspecified)	x	-4%	x	x	x	x	x	x
CC(=O)c1cccc(OCc2cc(C(=O)N(C)Cc3ccc(C)o3)no2)c1	79µM*	-30%	25µM*	-24%	x	u	14µM*	35µM*
Cn1c(=O)c2c(c3ccccc31)OC(=O)CC2c1ccccc1 (stereo unspecified)	-13%	x	x	37%	10%[59 µM]	81%	x	x
CC1COCC(C)N1C1=C(Cl)C(=O)c2ccccc2C1=O (stereo unspecified)	3.2µM*	13µM*	x	x	x	13µM*	u	u
COc1cccc(/C=N/N2C(=O)CSC2=S)c1O	10µM*	u	u	3.2µM*	8.9µM*	u	u	u
O=C1CSC(=S)N1N=Cc1c(O)ccc2ccccc12	50µM*	-10%	x	x	x	u	u	16µM*
CCC(C)[C@H](NC(=O)N1CCC(C)CC1)C(=O)OC (stereo partly specified)	-2%	-2%	22%	3%	-5%	20%	x	x
Cc1cc(C2=NNC(=Nc3ccccc3)SC2)c(C)n1C	u	-5%	32µM*	u	8.9µM*	u	u	14µM*
CCOC(=O)C1(C)C(C(=O)OC)=C(c2ccc(OC)cc2)c2ccccc2N1C(=O)OC (stereo unspecified)	-21%	u	-14%	x	u	48%	u	u
O=c1c2cn(Cc3ccccc3)c3ccccc3c-2nn1Cc1ccc(F)cc1Cl	-1%	-2%	17%	2%	6%	10%	x	x
SMILES	JMJD2A Tudor	PLK1 PBD inh	Sfp inh	BAZ2B inh	G9a inh	HP1b chromo inh	TbPYK confirm	TbPYK orthogonal
O=C(NC(=S)N1CCCCC1)c1cccs1	-19%	-4%	-15%	-37%	u	-8%	x	x
O=C(NCc1ccco1)c1cc2ccc(O)cc2oc1=O	-26%	-13%	28µM*	56µM*	-26%[59 µM]	2%	20µM*	3%
COCCN(Cc1cc2cccc(C)c2n2nnnc12)C(=O)C(F)(F)F	-16%	-5%	-1%	12%	-39%[59 µM]	26%	3%	-8%
Cc1ccc(C(=O)O/N=C(\N)c2ccccn2)c(Cl)c1	8%	3%	14%	7%	x	37%	16µM*	13%
Cc1ccc(/C=C/C(=O)c2ccccc2)cc1	62%	-12%	-4%	67%	1%[12.7 µM]	x	x	x
CCCCCCCCSC1=CC(=O)C(OC)=C(OC)C1=O	x	2.4µM*	x	x	x	x	2.8µM*	4µM*
O=C(CCS(=O)(=O)c1cccs1)Nc1ccc(C(=O)Nc2ccccc2F)cc1	-6%	x	x	0%	-47%[59 µM]	26%	x	x
CNc1snc(C)c1C(=O)OC(C)C(=O)Nc1cccc(OC)c1 (stereo unspecified)	-16%	-4%	x	8%	-16%[2.33 µM]	32%	x	x
Oc1[nH]c2ccc(Br)cc2c1N=NC(=S)N1CCOCC1	18µM*	-18%	-25%	45µM*	3.5µM*	-37%	0.32µM*	0.45µM*
COC(=O)c1cc(F)c(S(=O)(=O)N2CCN(S(=O)(=O)c3ccc4c(c3)OCCO4)CC2)cc1F	-7%	x	x	x	x	x	x	x
CCOC(=O)c1sc(N/N=C/c2ccccc2)nc1C	u	8.4µM*	35µM*	-6%	2µM*	-36%[57 µM]	14µM*	28µM*
CN(Cc1ccccc1)C(=O)CN1CCN(C(c2ccccc2)c2ccccc2)CC1	-20%	1%	-1%	-31%	-38%	-3%	x	x
Oc1cc2c(cc1O)C1c3ccc(O)c(O)c3OCC1(O)C2 (stereo unspecified)	3.5µM*	30µM*	2.5µM*!	45µM*	u	u	2.5µM*	u
Cc1cc(N=Cc2c(O)ccc3cc(Br)ccc23)no1	1.8µM*	5.3µM*	7%	10%	1.4µM*	u	18µM*	7.1µM*
